Rows were chosen to be rich in hits. Some 3.2% of all compounds tested hit in one or more screens of this group.
ERK AVP inh: qHTS Assay for Inhibitors of the ERK Signaling Pathway using a Homogeneous Screening Assay. HEK293-V1b, vasopressin-stimulated pERK AlphaScreen. Potency, µM (highest dose often 57.5 µM), for inactives: at the highest dose activity, negative = inhibition, usual class: inhibitors. 72,000 compounds, 0.99% hits. AID 995, 2007; also: potency is read from the fitted curve at half-maximal effect; % is scaled to controls: 0 for no effect and ±100 for the full control effect; nearly all actives have a fitted effect of over 55% in size
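qHTS, compounds titrated on V1b-expressing HEK293 cells. Preincubation 30 min at 37C, vasopressin 25 nM for 5 min, lysis 10 min, bead incubation 5 hr at room temperature.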
p53ts 32C tox: qHTS Screen for Compounds that Selectively Target Cancer Cells with p53 Mutations: Cytotoxicity of p53ts Cells at the Permissive Temperature; H1299-p53A138V at 32C, ATP luminescence viability, 24 h; Potency, µM (series often up to 46.1 µM), inactives show at the highest dose activity change, negative = cytotoxicity, actives largely listed as cytotoxic; 130,000 compounds, 0.93% hits;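 also: potency is read from the fitted curve at half-maximal effect; 0% = DMSO and -100% = full killing by reference compound; nearly all actives have a fitted effect of over 55% in size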
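Viability by ATPlite luminescence after 24 h compound treatment (up to 46 uM) at the permissive 32C. Cells are H1299 carrying p53 A138V. Scale runs from DMSO basal to 100 uM tamoxifen as full kill; AC50 from Hill fits.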
YjeE inh: qHTS Assay for Inhibitors of YjeE; 71,000 compounds, 0.05% hits; purified YjeE enzyme, qHTS inhibition assay; Potency, µM
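Purified YjeE (10 uM) with BODIPY Texas Red-labeled ADP probe (2 uM); compounds pin-transferred, 15 min at room temperature. Binding inhibition read as decreased fluorescence polarization; ADP titration as control.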
p53ts 39C tox: qHTS Screen for Compounds that Selectively Target Cancer Cells with p53 Mutations: Cytotoxicity of p53ts Cells at the Nonpermissive Temperature | Potency, µM (doses to about 46.1 µM), for the others: at the top dose activity change, negative = cell killing, usual class: cytotoxic | AID 902, 2007 | H1299-p53A138V viability at 39C, ATP luminescence, 24 h | 130,000 compounds, 1.5% hits; also: potency is read from the fitted curve at half-maximal effect; % is scaled to controls: 0 for no effect and ±100 for the full control effect; nearly all actives have a fitted effect of over 55% in size
Tau fil binding: qHTS Assay for Tau Filament Binding; Potency, µM (highest dose often 57.1 µM), for the others: top-dose activity change, negative = inhibition; recombinant tau filaments, thioflavin S fluorescence, 15 h; filaments grown with octadecylsulfate alongside compound; 71,000 compounds, 2% hits;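 also: potency is read from the fitted curve at half-maximal effect; % is scaled to controls: 0 for no effect and ±100 for the full control effect; actives lower thioflavin S fluorescence by blocking filaments or displacing dye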
Target sequence (P10636 whole entry, looked up): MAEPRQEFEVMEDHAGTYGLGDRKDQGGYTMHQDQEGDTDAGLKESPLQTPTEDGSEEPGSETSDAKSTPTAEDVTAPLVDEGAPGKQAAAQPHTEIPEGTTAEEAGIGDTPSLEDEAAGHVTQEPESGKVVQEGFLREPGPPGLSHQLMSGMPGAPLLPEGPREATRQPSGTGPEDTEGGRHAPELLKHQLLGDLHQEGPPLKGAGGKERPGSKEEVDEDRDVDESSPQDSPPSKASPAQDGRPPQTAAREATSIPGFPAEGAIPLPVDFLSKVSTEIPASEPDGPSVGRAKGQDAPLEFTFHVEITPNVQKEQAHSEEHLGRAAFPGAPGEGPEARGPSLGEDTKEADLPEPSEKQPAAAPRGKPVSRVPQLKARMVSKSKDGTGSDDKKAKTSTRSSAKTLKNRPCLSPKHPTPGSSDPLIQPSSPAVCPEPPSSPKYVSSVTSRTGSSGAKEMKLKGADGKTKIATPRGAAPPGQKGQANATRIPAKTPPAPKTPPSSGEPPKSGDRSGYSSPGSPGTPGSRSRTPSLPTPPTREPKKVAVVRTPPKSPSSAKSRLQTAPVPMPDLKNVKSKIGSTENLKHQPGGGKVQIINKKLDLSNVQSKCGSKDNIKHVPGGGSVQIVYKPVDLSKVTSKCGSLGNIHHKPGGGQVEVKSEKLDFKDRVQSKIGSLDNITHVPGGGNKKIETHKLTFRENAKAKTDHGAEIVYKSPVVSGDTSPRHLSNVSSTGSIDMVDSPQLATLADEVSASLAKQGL
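His-tagged recombinant human tau (exons 2, 3 and 10 included), 1 uM, was induced to fibrillize by 30 uM sodium octadecylsulfate with compound present. After 15 h at 37 C, thioflavine S fluorescence (ex 450, em 510 nm) was read.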
Pol III holo inh: qHTS Assay for Inhibitors of DNA Polymerase III Holoenzyme System; reconstituted DNA polymerase III holoenzyme replication, biochemical; AID 603, 2007; 71,000 compounds, 0.25% hits; Potency, µM (highest dose often 57.1 µM), for the others: at the highest dose activity change, negative = inhibition; also: potency is read from the fitted curve at half-maximal effect; % is scaled to controls: 0 for no effect and ±100 for the full control effect
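Reconstituted *E. coli* holoenzyme (0.35 nM Pol III, 1 nM beta, 154 nM SSB, 2 nM primase) was preincubated with compound for 15 min at RT. Synthesis on 1.4 nM ssM13Gori ran 35 min, then was stopped with PicoGreen/EDTA and read as dsDNA fluorescence.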
Starred values were filed as active, the others as inactive; i = inactive; ? = inconclusive; . = not tested or not shown; [ ] = remark or other dose. Calls follow the shape of the dose curve; as a rule, active = well fitted curve in the direction sought with a large enough effect; inconclusive = small, poorly fitted or top-dose-only effect, or another doubt; inactive = no such curve, though single readings can be large; an effect the other way counts as inactive or inconclusive.

SMILES	ERK AVP inh	p53ts 32C tox	YjeE inh	p53ts 39C tox	Tau fil binding	Pol III holo inh
COCCCNC(=O)c1ccc(Cn2c(SCc3ccc(F)cc3)nc3cccnc32)cc1	.	11.2µM*	.	.	.	.
COc1cccc(C(=O)N(Cc2cc3cc(C)ccc3[nH]c2=O)CC2CCCO2)c1 (stereo not given)	?	5.0%	i	11.5%	17.7%	-2.1%
CCOc1ccc2c(c1)sc(N)[n+]2Cc1cc(C)cc2cccnc12	.	-7.1%	.	-14.2%	.	.
CCc1ccccc1N1CC(c2nc3ccccc3n2CCCOc2ccc(Cl)cc2)CC1=O (stereo not given)	.	?	.	20µM*	.	.
COc1cc(NS(=O)(=O)c2cc(Br)cc3c2N(C(=O)C2CC2)CC3)cc(OC)c1	.	10µM*	.	12.6µM*	.	.
COC(=O)c1[nH]c2cc(OC)c(OC)cc2c1NC(=O)CN1CCN(Cc2ccccc2)CC1	10µM*	-2.0%	i	-1.8%	46.3%	0.5%
CC1CCC(NC(=O)c2ccc(CS(=O)(=O)c3ccc(Cl)cc3)o2)CC1 (stereo not given)	.	4.6%	.	-4.6%	.	.
COc1ccc(CNc2oc(-c3ccccc3)nc2C#N)cc1	31.6µM*	46.4%	i	6.1%	-2.7%	-9.7%
OC(COc1ccc(Cl)c2ccccc12)CN1CCN(c2ccccn2)CC1 (stereo not given)	20µM*	?	i	15.8µM*	37.7%	2.4%
CC1(C)CC(=O)C2=C(C1)Oc1ncn(CCO)c(=N)c1C2c1ccccc1 (stereo not given)	-15.7%	4.7%	i	5.8%	14.0%	0.8%
Cc1ccc(C2c3c(-c4ccccc4O)n[nH]c3C(=O)N2CCCO)cc1 (stereo not given)	.	18.9%	.	1.3%	.	.
Cc1ccc(/C=C/C(=O)Nc2ccccc2C(N)=O)o1	.	7.94µM*	.	5.01µM*	.	.
COc1cccc(Cn2c(=O)c(-c3cccc(F)c3)nc3cncnc32)c1	?	-3.8%	i	2.1%	12.6µM*	-2.9%
CCCC(=O)c1cc(O)c(O)cc1O	-2.4%	13.4%[1.84 µM]	i	-1.5%	?	?
COc1ccccc1S(=O)(=O)Cc1ccc(C(=O)N2CCN(c3ccc(C)cc3)C(C)C2)o1 (stereo not given)	25.1µM*	?	i	-16.4%	17.0%	4.6%
CN=c1scc(C)n1/N=C/c1ccc(O)cc1O	?	5.01µM*	i	5.01µM*	-20.5%	-2.2%
COc1ccc(C(=O)Nc2nc3n(n2)C(c2ccc(Cl)cc2)C=C(c2ccccc2)N3)cc1OC (stereo not given)	.	1.3%	.	7.5%	.	.
Cc1cc(-c2csc(NC(=O)c3ccc(=O)n(C)n3)n2)c(C)n1CC1CCCO1 (stereo not given)	-8.8%	5.1%	i	-3.9%	7.94µM*	-6.3%
CCOC(=O)c1cc2occc2n1CCCN1C(=O)c2ccccc2C1=O	50.4%	-4.9%	i	-19.0%	15.8µM*	5.4%
Cc1nn2cc(-c3ccc(OC(C)C)cc3)nc2s1	.	12.6µM*	.	10µM*	.	.
CC(C)c1ccc(S(=O)(=O)/N=C2/C=C(Sc3ncn[nH]3)C(=O)c3ccccc32)cc1	.	.	.	8.91µM*	.	.
CCOC(=O)c1cccc(NC(=O)c2cc3cc4ccc(C)cc4nc3s2)c1	.	-4.6%	.	10µM*	.	.
COc1cccc(-c2nc(NCc3ccccc3OC)c3ccccc3n2)c1	-24.0%	-10.9%	i	-7.2%	47.2%	5.2%
Cc1ccc(OCC(O)Cn2c(=N)n(CCN3CCOCC3)c3ccccc32)cc1 (stereo not given)	?	-8.3%	i	-14.8%	28.1%	-8.9%
CCOC(=O)c1nc(Nc2ccc(Cl)cc2)c2c(C)noc2n1	.	6.6%	.	-11.0%	.	.
SMILES	ERK AVP inh	p53ts 32C tox	YjeE inh	p53ts 39C tox	Tau fil binding	Pol III holo inh
O=c1cc(-c2ccccc2)oc2c(O)c(O)ccc12	?	?	.	12.6µM*	.	.
COc1ccc(NC(=O)c2ccc3c(=O)n4nc(Nc5cc(C)ccc5C)sc4nc3c2)cc1	.	?	.	35.5%	.	.
Fc1ccc(Nc2ccnc(-c3ccoc3)n2)cc1	31.6µM*	-5.4%	i	-10.2%	12.6µM*	-16.8%
C=CCc1ccccc1OCCSc1nc(-c2ccc(C(C)(C)C)cc2)nc2cc(=O)[nH]n12	.	?	.	10µM*	.	.
CN1[C@@H]2CC(OC(=O)[C@@H](CO)c3ccccc3)C[C@H]1[C@H]1O[C@H]12 (stereo not given in full)	5.3%	.	i	.	-2.5%	-3.3%
Cc1nn(-c2ccc(C(=O)O)cc2)c(N)c1-c1ccccc1	-17.7%	7.94µM*	i	10µM*	-7.0%	-7.7%
O=C(Nc1ccc2ccccc2c1)c1cnccn1	-15.7%	?	i	?	25.1µM*	0.2%
COc1ccc(CCNc2oc(COc3ccc(Br)cc3)nc2C#N)cc1OC	20µM*	?	i	-21.4%	71.7%	-0.3%
Cc1ccc(OCCSc2nc3ccc(NC(=O)COc4ccc(F)cc4)cc3s2)cc1	.	-0.1%	.	10µM*	.	.
Nc1nnc(-c2ccco2)s1	-9.9%	-4.3%	i	3.9%	-5.6%	3.3%
COc1ccc(O)cc1	-22.1%	-2.2%[1.84 µM]	i	-7.8%	2.3%	4.6%
Cc1ccc(-c2onc(C)c2C)cc1S(=O)(=O)N1CCc2ccccc21	.	8.0%	.	-6.9%	.	.
COCCn1c(C)cc(C(=O)CSc2nc3ccccc3c(=O)[nH]2)c1C	-6.3%	-13.2%	i	-19.8%	327.6%	-3.0%
CC(C)(C)C(=O)C1C(=O)c2ccccc2C1=O	11.3%	11.0%[1.84 µM]	i	7.7%	-9.2%	-1.2%
COc1ccc(S(=O)(=O)NCCc2csc(-c3ccc(F)cc3)n2)cc1	.	-11.2%	.	-13.6%	.	.
CCOc1ccc2nc(NS(C)(=O)=O)sc2c1	-12.6%	-13.7%	i	-3.8%	15.8µM*	-2.4%
CCN(CC)c1ccc(NC(=O)CN(C)S(=O)(=O)c2cccc3nsnc23)c(C)c1	.	-4.5%	.	-6.5%	.	.
Cc1cc(NC(=O)CSc2nc3ccsc3c(=O)n2Cc2ccccn2)n[nH]1	-22.8%	6.4%	i	-7.6%	9.8%	-4.0%
CCn1c(=O)n(-c2ccc3c(c2)OCO3)c2nc(-c3ccc(C(C)C)cc3)nc(C(N)=O)c21	.	7.2%	.	-2.1%	.	.
O=C(COc1ccc(Cl)cc1)Nc1ccc(Cl)cn1	13.7%	-21.3%	i	-4.6%	17.3%	-1.3%
CC1CCCN(C/C(O)=C(\C#N)c2nc3ccccc3[nH]2)C1 (stereo not given)	-4.2%	-1.2%	i	1.2%	-0.9%	-1.3%

Screening results: PubChem BioAssay, National Center for Advancing Translational Sciences (NCATS)
